Wnt bcat act = activators of Wnt/beta-catenin signaling. activation, % at 9.35 µM. 300,000 tested, 1.2% active. Wnt/beta-catenin reporter cell assay, activator, plate reader; in the data active means activation above about 30%, passing the limit was not always enough; inconclusive means no clear call, values can overlap the other calls;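 further: 0% = neutral control wells and 100% = positive control wells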
PfHsp90 set2 = reduces growth (ATP signal) of yeast expressing P. falciparum Hsp90; S. cerevisiae expressing PfHsp90, BacTiter-Glo ATP, 48 h; yeast lacking PDR1 and PDR3 efflux regulators; inhibition, % at 9.4 µM; AID 504621; 310,000 tested, 0.32% active;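 active means every replicate shows inhibition above about 80%, whatever the replicate mean, limit read from the data; inconclusive means mean inhibition reaches the set limit but some replicate falls short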;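 further: 0% = DMSO neutral controls and 100% = 20 µM radicicol positive controls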
Vif imaging = HIV Vif inhibition; HEK293T cells, Vif self-association by quenched fluorescence, imaging, 24 h; inhibition, % at 7.49 µM; 340,000 tested, 0.35% active; in the data active means inhibition above about 50%, passing the limit was not always enough; inconclusive means no clear call, values can overlap the other calls; inactive means below about 31%
MITF act = increases MITF-driven TRPM1 promoter luciferase signal; 300,000 tested, 0.75% active; activation, % at 12.5 µM; SK-MEL-5 TRPM1-promoter luciferase, 24 h; % of positive control, neutral wells = 0;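 active means mean activation of at least 80% with every replicate also reaching 80%; inconclusive means mean reaches 80% but some replicate falls short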;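 further: 0% = neutral control wells and 100% = parthenolide positive control wells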
esBAF inh = inhibitors of esBAF chromatin remodeling in mouse ES cells; 350,000 tested, 2% active; reporter increase, % at 12.5 µM; Bmi1-luciferase knock-in reporter, 24 h; 100% = twice the neutral-well signal; AID 602393; in the data active means activation above about 40%; inconclusive means no clear call, values can overlap the other calls;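 further: 0% = median of the plate's neutral control wells and 100% = double that signal; a rise in the Bmi1 reporter signal indicates esBAF inhibition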
Glyco luc inh = N-linked glycosylation inhibition; AID 588692; D54 ERlucT glycosylation luciferase reporter, 24 h; percent of 100 nM tunicamycin response; reporter increase, % at 12.5 µM; 360,000 tested, 0.23% active;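 active means mean luciferase reporter signal, scaled so untreated is 0 and the glycosylation-blocking control 100, at or above a set limit in every replicate; inconclusive means mean reaches the limit but not every replicate does; inactive means mean below the limit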;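 further: luciferase carries N-glycosylation sites so blocking glycosylation raises the light; 0% = median of neutral control wells and 100% = median of 100 nM tunicamycin wells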
Active calls of the source: *. An excerpt weighted towards active compounds, which were near 3% of everything screened.

`Cc1ccnc(NC(=O)c2ccc(OCC3CCCO3)cc2)c1` (stereo unspecified) gave Wnt bcat act 35*, Vif imaging -5, MITF act -23 and Glyco luc inh -22.
C[C@@H]1CN([C@H](C)CO)C(=O)c2cc(NC(=O)NC3CCCCC3)ccc2O[C@@H](C)CCCCO[C@@H]1CN(C)C(=O)c1ccncc1 was read as esBAF inh 3.
Screening CCOC(=O)c1oc2ccccc2c1CN1CC(C)OC(C)C1 (stereo unspecified) returned Wnt bcat act -2, PfHsp90 set2 -1, Vif imaging -1, MITF act -6, esBAF inh -7 and Glyco luc inh 0.
For Cc1ccc(C2=NN3C(C2)c2ccccc2OC32C(=O)Nc3ccccc32)cc1 (stereo unspecified) the results were PfHsp90 set2 -29, Vif imaging 7, MITF act 28 and Glyco luc inh -8.
`CCOc1ccc(NC(=O)CCCCn2c(=O)[nH]c3ccsc3c2=O)cc1` gave Wnt bcat act 37*, PfHsp90 set2 -10, Vif imaging -6, MITF act 9, esBAF inh 4 and Glyco luc inh 2.
Screening CCn1c(CNc2ccc(C(=O)O)cc2)nc2ccccc21 returned Wnt bcat act 2, PfHsp90 set2 -2, Vif imaging 4, MITF act -10, esBAF inh 6 and Glyco luc inh 0.
O=C(Nc1ccccc1)c1nnn(Cc2ccccc2)c1NC(=O)C(F)(F)F was read as Wnt bcat act 21, Vif imaging -4, esBAF inh 56* and Glyco luc inh 13.
`CC(c1ccco1)N(C(=O)COc1ccc(Cl)cc1)c1ccccn1` (stereo unspecified) gave PfHsp90 set2 -12, MITF act 34, esBAF inh 72* and Glyco luc inh -5.
`O=C(Nc1nc(-c2cccs2)cs1)c1ccc([N+](=O)[O-])o1` gave Wnt bcat act 18, PfHsp90 set2 84*, Vif imaging inconclusive, MITF act -86, esBAF inh 34 and Glyco luc inh -11.
For COc1ccc(OC)c2sc(N3CCc4ccccc4C3)nc12 the results were Wnt bcat act 7, Vif imaging 22, MITF act 33 and Glyco luc inh 2.
For CCCCCCOC(=O)c1ccc(OC(=O)c2cccnc2)cc1 the results were PfHsp90 set2 6, MITF act 64, esBAF inh 52* and Glyco luc inh 0.
Screening COc1ccc(CCNC(=O)CSc2n[nH]c(N)n2)cc1 returned Wnt bcat act -1, PfHsp90 set2 -7, Vif imaging 7, MITF act 10, esBAF inh -3 and Glyco luc inh 2.
`CC(C)c1cc2cc3ccc(=O)oc3cc2o1` gave Wnt bcat act -2, PfHsp90 set2 -9, Vif imaging -5, MITF act 94*, esBAF inh 52* and Glyco luc inh 1.
For O=C(CSc1nnc(-c2ccccn2)o1)Nc1ccccc1F the results were Wnt bcat act 37*, PfHsp90 set2 -18, Vif imaging 21, MITF act 12, esBAF inh -9 and Glyco luc inh -10.
Cc1ccc(NC(=O)c2ccccc2[N+](=O)[O-])nc1 was read as PfHsp90 set2 -5, Vif imaging 0, MITF act 24 and Glyco luc inh 5.
CC(C)=CC(=O)OCc1cc([N+](=O)[O-])cc2c1OCOC2 was read as Wnt bcat act 41*, Vif imaging 0, MITF act 48 and Glyco luc inh -3.
`COc1ccc(-c2coc3cc(OC)ccc3c2=O)cc1` gave Wnt bcat act 1, PfHsp90 set2 -10, Vif imaging 2, MITF act 46, esBAF inh 7 and Glyco luc inh -12.
`CCOc1ccc(C(=O)/C=C/c2ccc(SC)cc2)cc1` gave Wnt bcat act 0, Vif imaging -11, MITF act 8, esBAF inh 3 and Glyco luc inh 5.
For O=c1c2ccccc2nc(-c2ccco2)n1Cc1ccccc1 the results were Vif imaging 1, MITF act 96*, esBAF inh 52* and Glyco luc inh -2.
Cc1nn(-c2ccccc2)nc1C(=O)NN was read as Wnt bcat act 36*, PfHsp90 set2 -27, Vif imaging -4, MITF act 0, esBAF inh 4 and Glyco luc inh -1.
Screening C#CCN1C(=O)S/C(=C/C=C/c2ccc(N(C)C)cc2)C1=O returned Wnt bcat act 45*, PfHsp90 set2 -20, Vif imaging 87*, MITF act 32, esBAF inh 79* and Glyco luc inh -6.
`N/C(=N\OC(=O)c1cccs1)c1ccccc1` gave Wnt bcat act 14, PfHsp90 set2 -20, Vif imaging 4, MITF act 19, esBAF inh 18 and Glyco luc inh -4.
`COc1cc(SC)ccc1C(=O)Nc1ccc2c(c1)CCC2` gave Wnt bcat act -1, PfHsp90 set2 -1, Vif imaging 1, MITF act 63, esBAF inh 47* and Glyco luc inh -7.
Screening C[C@@H]1CN([C@H](C)CO)C(=O)c2cc(-c3ccccc3)cnc2O[C@H]1CN(C)C(=O)Nc1ccccc1F returned esBAF inh 9.
For Cc1c(C(=O)Nc2cccc([N+](=O)[O-])c2)csc1-c1ccccc1 the results were Vif imaging 25, MITF act 56, esBAF inh 50* and Glyco luc inh -21.
COc1ccc(Nc2oc(-c3ccc(Cl)cc3)nc2C#N)cc1 was read as Wnt bcat act 13, PfHsp90 set2 -23, Vif imaging 7, MITF act 31, esBAF inh 58* and Glyco luc inh 24.
Screening CCOc1ccc(/C=N/NC(=O)NC23CC4CC(CC(C4)C2)C3)cc1O returned Wnt bcat act -2, PfHsp90 set2 -22, Vif imaging 23, MITF act 17, esBAF inh 2 and Glyco luc inh -2.
Screening COC(=O)C(C#N)C(=C1C(=O)CC(C)(C)CC1=O)c1ccc(O)cc1 (stereo unspecified) returned PfHsp90 set2 -10, Vif imaging -1, MITF act 8 and Glyco luc inh 2.
